From PubChem BioAssay (Tox21) come the findings set out here.

Where “and” joins values, the source holds several entries; their conditions need not be identical. Equal entries are not always repeated. Records with an inconclusive call do not appear. Entries that show only a call come without a potency. A number with no mark means an inactive call. Calls of active or inactive are those of the source. Calls follow the shape of the full dose curve.
Potency is read from the fitted curve at half-maximal effect.

Chain of Muscarinic acetylcholine receptor M1 (Homo sapiens) (P11229 whole entry, looked up): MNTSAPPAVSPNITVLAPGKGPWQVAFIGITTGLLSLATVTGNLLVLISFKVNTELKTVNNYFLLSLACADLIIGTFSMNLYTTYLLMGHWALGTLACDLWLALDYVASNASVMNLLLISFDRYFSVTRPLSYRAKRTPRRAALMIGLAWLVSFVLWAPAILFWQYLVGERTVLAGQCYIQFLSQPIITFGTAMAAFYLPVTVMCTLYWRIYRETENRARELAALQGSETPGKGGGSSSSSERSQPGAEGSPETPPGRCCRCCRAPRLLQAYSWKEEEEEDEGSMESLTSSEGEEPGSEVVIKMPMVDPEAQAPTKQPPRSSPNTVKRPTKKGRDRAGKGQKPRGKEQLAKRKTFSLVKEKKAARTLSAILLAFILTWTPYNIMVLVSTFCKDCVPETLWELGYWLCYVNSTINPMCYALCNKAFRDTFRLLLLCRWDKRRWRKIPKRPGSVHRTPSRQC

The assay has as its target Muscarinic acetylcholine receptor M1 (Homo sapiens) (UniProt P11229). Briefly: Cholinergic receptor muscarinic 1 (CHRM1) small molecule antagonists, cell-based qHTS assay (AID 1963588). Also: nearly all actives have a fitted effect of over 40% in size. As to conditions: CHRM1-CHO antagonist mode, calcium flux fluorescence; series mostly up to 61.5 µM; activity, negative = inhibition: at the top concentration. The text has this: National Center for Advancing Translational Sciences [NCATS]
Division of Preclinical Innovation [DPI]
U.S. Environmental Protection Agency [EPA]
National Institutes of Environmental Health Sciences [NIEHS]
National Toxicology Program [NTP]
U.S. Food and Drug Administration [FDA]
The CHRM1 is a muscarinic receptor. This receptor plays a crucial role in learning and memory processes and has long been identified as a promising therapeutic target for the improvement of cognitive decline in Alzheimer's disease (AD). The CHRM1-CHO cell line stably expressing human muscarinic acetylcholine receptor M1 (CHRM1) can be used for screening agonists and antagonists of interactions between CHRM1 and its ligands. The CHRM1-CHO Calcium Flux Assay is a homogeneous fluorescence-based assay for detecting the intracellular calcium level using FDSS kinetic plate reader system.
Tox21 Assay Protocol Summary:
CHRM1-CHO cells were dispensed at 1000 cells/3uL/well in 1536-well black-clear bottom plates using a Multidrop Dispenser. After the assay plates were incubated at a 37 C/5% CO2 incubator for 18 h, 3 uL of Dye Loading Buffer was transferred to the assay plate by a Flying Reagent Dispenser. The assay plates were incubated at 37 C for 1h. For antagonist mode, 23 nL of compounds dissolved in DMSO, positive controls or DMSO only was transferred to the assay plate by a pin tool. After 5 min incubation at room temperature, 1.5 uL of acetylcholine at 50nM was added to each well. The fluorescence intensity in the plates was measured using FDSS 7000EX kinetic plate reader for 3 min at 1 sec intervals. Each test compound was measured at 15 concentrations in three independent runs.
For orientation: qHTS replaces the single test concentration by a dilution series.
On to `C=C(C)C(=O)Nc1ccc(Cl)c(Cl)c1`, for which the “activity, negative = inhibition” value was 10.3%.

As to `CC(CCl)OP(=O)(OC(C)CCl)OC(C)CCl` (stereo not given), the Potency entry was “inactive”.

As to `CCC(C)OC(=O)c1ccc(O)cc1` (stereo not given), the Potency entry is “inactive”.

As to `C1CCCNCC1`, the Potency entry is “inactive”.

As to `COc1ccc(OC)cc1`, the Potency entry was “inactive”.

Consider `CC(C)Cc1ccccc1`, for which the “activity, negative = inhibition” value is 10.9%.

As to `Cc1ccccc1C=O`, the Potency result was “inactive”.

With `O=c1[nH]c(=O)n([C@H]2C[C@H](O)[C@@H](CO)O2)cc1Br`, the Potency entry was “inactive”.

As to `Cc1cc(=O)oc2cc(O)ccc12`, the Potency result is “inactive”.

Turning to `C=Cc1ccc(C)cc1`, the Potency result was “inactive”.

As for `C=CCOC(=O)CC(C)C`, the Potency entry is “inactive”.

In the case of `CCCCCCCCCCCCCCCC(=O)OC(C)C`, the Potency entry is “inactive”.

Take `CCO[Si](CCCN)(OCC)OCC`: the “activity, negative = inhibition” value is 2.18%.

With `C=CC(C)(CCC=C(C)C)OC(C)=O` (stereo not given), the Potency result was “inactive”.

Consider `CCc1cccc(C)c1N`, for which the Potency entry was “inactive”.

For the compound `CCCCOCCO`, the Potency entry was “inactive”.

Take `O=[Se](O)O`: the Potency entry is “inactive”.

Consider `CCCCCCCCC(=O)O`, for which the Potency entry was “inactive”.

On to `CCCOC(=O)NCCCN(C)C`, for which the Potency entry was “inactive”.

On to `CC1=CCC2CC1C2(C)C` (stereo not given), for which the Potency entry is “inactive”.

Turning to `CNC[C@H](O)[C@@H](O)[C@H](O)[C@H](O)CO`, the Potency result is “inactive”.

On to `CC(=O)OCC(=O)[C@@]12N=C(C)O[C@@H]1C[C@H]1[C@@H]3CCC4=CC(=O)C=C[C@]4(C)[C@H]3[C@@H](O)C[C@@]12C`, for which the Potency result is “inactive”.

Regarding `CC(O)CN(CCN(CC(C)O)CC(C)O)CC(C)O` (stereo not given), the Potency result was “inactive”.

For `CC(C)OP(=O)(CP(=O)(OC(C)C)OC(C)C)OC(C)C`, the Potency entry was “inactive”.

Regarding `CC(=O)CC/C=C(\C)CCC=C(C)C`, the Potency result is “inactive”.

`O=C1CCCCCCCCCCC1`: the Potency entry is “inactive”.

Turning to `CCOCCO`, the Potency result is “inactive”.

On to `CN(C)C`, for which the Potency result was “inactive”.

With `CCCCCCC(=O)O`, the Potency result was “inactive”.

As for `Nc1cc(Cl)c(-c2cc(Cl)c(N)cc2Cl)cc1Cl`, the “activity, negative = inhibition” value is 80.6%.

Take `CCCCCCCCCCCCCC[N+](C)(C)C`: the Potency is 941 nM (active) and 818 nM (active).

Consider `CCCCCC(=O)O`, for which the Potency result is “inactive”.

`c1ccc2[nH]ccc2c1`: the Potency result is “inactive”.

Regarding `CCCCCCCCCCO`, the Potency result is “inactive”.

As to `O=C(O)c1cc(C(=O)O)cc(S(=O)(=O)O)c1`, the Potency result was “inactive”.

With `Cc1cccc(C)c1`, the Potency result is “inactive”.

`COc1cc(C=O)ccc1O`: the Potency result is “inactive”.

Turning to `C=CC(C)CCCC(C)(C)O` (stereo not given), the Potency entry was “inactive”.

Consider `Cc1cccc2n[nH]nc12`, for which the Potency result is “inactive”.

As to `O=S(=O)(O)c1ccc2ccccc2c1`, the Potency result is “inactive”.
